Results on ten compounds are retold here after PubChem BioAssay (NCATS).

Results filed as inconclusive are left out. Activity calls are given as the source filed them. Unless noted, no rule for the calls is given here.

Test [1] is described as follows: qHTS profiling of the MIPE4 collection as inhibitors of Plasmodium falciparum (3D7) proliferation (AID 743344).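 Also: scaled between DMSO vehicle wells and 0.29 µM artemisinin as full inhibition.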 The settings on record: P. falciparum 3D7 in erythrocytes, SYBR Green DNA fluorescence, 72 h; at 28.5 µM unless noted. In short, it runs like this: (§1)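 Erythrocytes infected with P. falciparum (0.3% parasitemia, 2.5% hematocrit) incubated with compounds 72 h at 37 C, 5% CO2. Lysis with saponin/Triton buffer containing SYBR Green I, overnight at room temperature in the dark; DNA fluorescence (485/535 nm) normalised to 0.29 uM artemisinin and DMSO.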

Test [2] in a line: qHTS profiling of the MIPE4 collection as inhibitors of Plasmodium falciparum (DD2) proliferation (AID 743345). The settings on record: P. falciparum Dd2 in erythrocytes, SYBR Green DNA, 72 h; at 28.5 µM unless noted. In short, it runs like this: as §1
Test [3] can be described thus: qHTS profiling of the MIPE4 collection as inhibitors of Plasmodium falciparum (DD2) proliferation (Rep 2) (AID 743346). The settings on record: P. falciparum Dd2 in erythrocytes, SYBR Green DNA, 72 h; at 28.5 µM unless noted. Put shortly:
as §1

Test [4] in a line: qHTS profiling of the MIPE4 collection as inhibitors of Plasmodium falciparum (HB3) proliferation (AID 743347).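 Also: plate controls were DMSO vehicle wells for no effect and artemisinin wells for full effect.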 The note with it: P. falciparum HB3 in erythrocytes, SYBR Green DNA, 72 h; at 28.5 µM unless noted. In short, it runs like this:
as §1

The nature of test [5]: High-throughput drug toxicity screening in the BPDCN cell line Gen2.2 (AID 1224824).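 Also: cells exposed to compounds for 48 h before reading.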 The settings on record: Gen2.2 BPDCN cells; at 45.8 µM (top of the series) unless noted. In short, it runs like this:
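Readout is ATP luminescence from Gen2.2 cells after two days of drug exposure in serum-containing medium at 37 °C. Values express percent activity, with vehicle defining full signal and 9.2 uM bortezomib defining zero.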

The nature of test [6]: High-throughput drug toxicity screening in the BPDCN cell line Cal-1 (AID 1224825). The settings on record: Cal-1 BPDCN cell viability, qHTS; at 45.8 µM (top of the series) unless noted. Put shortly: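 Cal-1 cells, 500 per well in phenol-red-free RPMI with 10% FBS, exposed to compounds for 48 hours at 37C, 5% CO2. Viability read by CellTiter-Glo luminescence; percent activity normalized to DMSO (100%) and 9.2 uM bortezomib final (0%).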

Test [7] in a line: qHTS assay for measurement of the activity of small molecule inhibitors on Zika virus induced Caspase-3 activity in human iPSC derived neural progenitor cells (hNPCs) (AID 1224857; active = well fitted inhibition curve with a large enough effect; also: nearly all actives have a fitted effect of over 65% in size; also: potency is read from the fitted curve at half-maximal effect). In short, it runs like this:
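In medium with heparin 2 ug/ml and cyclopamine 2 uM, hNPCs (350 cells/well) received compound for one hour and then Zika virus at 2 FFU/cell; caspase activity was measured by Caspase-Glo 3/7 luminescence 6 h post-infection.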

The nature of test [8]: qHTS assay for measurement of the activity of small molecule inhibitors on Zika virus induced Caspase-3 activity in human astrocytoma cells (AID 1224859; active = well fitted inhibition curve with a large enough effect; also: potency is read from the fitted curve at half-maximal effect). In short, it runs like this:
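A cell-based luminescent caspase-3/7 assay used SNB-19 cells infected with ZIKV (2 FFU/cell) for 6 h following 1 h compound pretreatment.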

The nature of test [9]: qHTS Screen of the MIPE 4.0 Collection Against Ewings Sarcoma (RDES) (AID 1259252; active = well fitted inhibition curve with a large enough effect; also: nearly all actives have a fitted effect of over 35% in size; also: potency is read from the fitted curve at half-maximal effect). In short, it runs like this: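 Log-phase cells in RPMI with 5% FBS attached for 4 h, then received compounds as a titration for 48 h at 37C, 5% CO2. Viability was read by CellTiter-Glo luminescence and normalized to DMSO and no-cell wells.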

Consider `N#CC1(c2cccc(C(=O)Nc3cc(Oc4ccc5nc(NC(=O)C6CC6)sc5n4)ccc3F)c2Cl)CC1`, for which the parasite growth, % of DMSO control in [1] amounted to 14.7%. Further, the parasite growth remaining, % of DMSO control (lower = more inhibition) in test [2] amounted to 28.8%. The parasite growth, % of control (lower = inhibition) in [3] is 30.3%. Moreover, the growth, % of control in test [4] is 9.87%. In addition, the cell viability, % of control (lower = more cytotoxic) in [5] was 7.3%. In addition, the viability (% of control) in test [6] came out at 43.3%. In addition, the Potency result in test [7] and in test [8] was “inactive” throughout. Further, in test [9], the Potency is 16.6 µM (active).

In test [1], `COc1ccc(C=CC(=O)Nc2ccccc2C(=O)O)cc1OC` showed a parasite growth, % of DMSO control of 24.6%. Also, in test [2], the parasite growth remaining, % of DMSO control (lower = more inhibition) was 90.5%. In test [3], this compound showed a parasite growth, % of control (lower = inhibition) of 48.9%. In test [4], this compound returned a growth, % of control of 32%. Moreover, the cell viability, % of control (lower = more cytotoxic) in test [5] was determined as 188%. The viability (% of control) in test [6] was 104%. The Potency in test [7] and in [8] was 2.64 µM (active) throughout. Also, the Potency result in test [9] was “inactive”.

`COc1cc(Cl)cn2c(-c3cccc(NC4CNC4)n3)cnc12` yielded a parasite growth, % of DMSO control in [1] of 39.6%. In test [2], this compound yielded a parasite growth remaining, % of DMSO control (lower = more inhibition) of 27.3%. For the same compound, in test [3], the parasite growth, % of control (lower = inhibition) was determined as 33.2%. The same compound displayed a growth, % of control in test [4] of 42.7%. In addition, the cell viability, % of control (lower = more cytotoxic) in test [5] is 91.4%. For the same compound, in test [6], the viability (% of control) was determined as 5.98%. The Potency entry in test [7] and in [8] was “inactive” throughout. For the same compound, in [9], the Potency was 26.4 µM (active).

With `O=C(Nc1cccc2c(=O)cc(-c3nn[nH]n3)oc12)c1ccc(OCCCCc2ccccc2)cc1`, the parasite growth, % of DMSO control in [1] was determined as 8.12%. The same compound returned a parasite growth remaining, % of DMSO control (lower = more inhibition) in test [2] of 31.5%. In addition, the parasite growth, % of control (lower = inhibition) in test [3] amounted to 15.1%. For the same compound, the growth, % of control in test [4] came to 7.59%. For the same compound, the cell viability, % of control (lower = more cytotoxic) in test [5] turned out to be 51.3%. In addition, the viability (% of control) in [6] came to 26.2%. Further, the Potency entry in test [7] and in test [8] was “inactive” in each case. The Potency in [9] is 16.6 µM (active).

`C[C@]12CCC3=C4CCC(=O)C=C4CC[C@@H]3[C@H]1CC[C@@]2(O)CC#N` returned a parasite growth, % of DMSO control in test [1] of 92.8%. Besides, the parasite growth remaining, % of DMSO control (lower = more inhibition) in [2] amounted to 97.5%. In [3], this compound showed a parasite growth, % of control (lower = inhibition) of 71%. Moreover, in test [4], the growth, % of control is 93%. For the same compound, the cell viability, % of control (lower = more cytotoxic) in [5] turned out to be 106%. For the same compound, in test [6], the viability (% of control) was found to be 107%. In addition, the Potency result in test [7], in [8] and in test [9] was “inactive” throughout.

In test [1], `CC1(C)C(N(O)C(=O)Nc2ccc(Cl)cc2)N(c2ccc(Cl)cc2)C(=O)N1CC(=O)NN=CC=Cc1ccc([N+](=O)[O-])o1` (stereo not given) registered a parasite growth, % of DMSO control of 5.05%. This compound showed a parasite growth remaining, % of DMSO control (lower = more inhibition) in test [2] of 9.75%. Besides, the parasite growth, % of control (lower = inhibition) in [3] worked out at 18.3%. This compound also came in with a growth, % of control in test [4] of 7.55%. Moreover, the cell viability, % of control (lower = more cytotoxic) in test [5] worked out at 3.85%. Besides, in test [6], the viability (% of control) was determined as 2.85%. For the same compound, the Potency result in [7] and in [8] was “inactive” in each case. Further, the Potency in [9] was 26.4 µM (active).

Turning to `COC(=O)[C@H](c1ccccc1Cl)N1CCc2sccc2C1`, the parasite growth, % of DMSO control in test [1] is 43.8%. In addition, the parasite growth remaining, % of DMSO control (lower = more inhibition) in test [2] worked out at 79%. In [3], this compound yielded a parasite growth, % of control (lower = inhibition) of 22.1%. In addition, the growth, % of control in test [4] came to 24.3%. Further, the cell viability, % of control (lower = more cytotoxic) in test [5] amounted to 95.6%. The viability (% of control) in test [6] is 91.3%. Moreover, the Potency entry in test [7], in test [8] and in test [9] was “inactive” each time.

On to `COc1ccc(-c2cc3nccn3c(Nc3ncccc3C(N)=O)n2)cc1OC`, for which the parasite growth, % of DMSO control in [1] is 4.5%. The same compound gave a parasite growth remaining, % of DMSO control (lower = more inhibition) in [2] of 9.28%. Also, the parasite growth, % of control (lower = inhibition) in test [3] was 5.75%. The compound further yielded a growth, % of control in test [4] of 2.93%. For the same compound, the cell viability, % of control (lower = more cytotoxic) in test [5] is 47.7%. The viability (% of control) in test [6] was 26.1%. Moreover, the Potency entry in test [7] and in [8] was “inactive” each time. Besides, the Potency in test [9] is 14.8 µM (active).

The compound `COc1cc2ncnc(Nc3cc(Br)c(O)c(Br)c3)c2cc1OC` yielded a parasite growth, % of DMSO control in test [1] of 10.7%. Further, in test [2], the parasite growth remaining, % of DMSO control (lower = more inhibition) was 54.4%. Moreover, the parasite growth, % of control (lower = inhibition) in test [3] amounted to 43.2%. The growth, % of control in [4] came to 5.25%. The cell viability, % of control (lower = more cytotoxic) in [5] is 15.7%. Besides, in [6], the viability (% of control) stood at 11%. Moreover, the Potency entry in [7] and in test [8] was “inactive” each time. Further, the Potency in test [9] is 0.0418 µM (active).

`O=c1[nH]c(=O)n([C@H]2C[C@@H](O)[C@@H](CO)O2)cc1C(F)(F)F` displayed a parasite growth, % of DMSO control in test [1] of 62.3%. The compound further gave a parasite growth remaining, % of DMSO control (lower = more inhibition) in test [2] of 62%. The same compound registered a parasite growth, % of control (lower = inhibition) in test [3] of 91.9%. The same compound yielded a growth, % of control in [4] of 36.7%. Besides, the cell viability, % of control (lower = more cytotoxic) in test [5] came out at 118%. Besides, the viability (% of control) in test [6] turned out to be 13.9%. The Potency entry in test [7] and in [8] was “inactive” throughout. For the same compound, in test [9], the Potency was 5.26 µM (active).
